The values below come from PubChem BioAssay AID687011 (National Center for Advancing Translational Sciences (NCATS), 2013).

Calls of active or inactive are those of the source.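 Rule for the calls: active = significant body weight gain in treated spinal muscular atrophy model mice compared with vehicle-treated controls; inactive = no significant body weight gain.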

The test can be described thus: Extended Characterization of SMN2 Inhibitors: Body Weight Studies. The following applies: SMNdelta7 SMA mice, 50 mg/kg ip. The source says: Spinal muscular atrophy (SMA) is caused by insufficient levels of the survival motor neuron protein SMN. The SMN locus on chromosome 5q13 contains two inverted copies of SMN called SMN1 and SMN2 which are 99% identical at the amino acid level. SMN1 is a fully functional protein and SMN2 skips exon 7 90% of the time. Skipping of exon 7 produces non-functional protein product. 10% of the SMN2 protein includes exon 7 and is fully functional. In the SMA disease state, mutations in the SMN1 locus are the cause of the disease state. Because only 10% of SMN2 is of the fully functional form, it is not sufficient to overcome the deficiency produced by the loss of the SMN1 product. A therapy that either increase the amount of SMN2 product made or to increase the inclusion of exon 7 has been proposed for the treatment of SMA. We have previously filed a probe report and have now done further SAR and further characterized the resulting compounds in mice studies. Here we tested the new compound to see if there was an improval in body weight when administered to SMNdelta7 SMA mice. NIH Chemical Genomics Center [NCGC] NIH Molecular Libraries Probe Production centers Network [MLPCN] MLPCN Grant: R03 MH084179 Assay Submitter (PI): Elliot Androphy […]
Take `O=C(O)C1CCN(c2ncc(-c3ccc4c(c3)OCCCO4)s2)CC1`: the outcome is “active; yes”.
